Measurements taken from the supplement of paper PMC8728848.
This is one part of a sample in which the strongest signals are shown more often than they occur.

Experiments:
Assay in all cases: glycan array binding signal (z-score within array); higher = stronger binding
Conditions in all cases: glycan notation: IUPAC condensed, linker removed
Fuc(a1-2)Gal(b1-3)GalNAc = target: Fuc(a1-2)Gal(b1-3)GalNAc
Summary of the method: (§1)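 Glycan array binding is given as a within-array Z-score, which can be read as non-binding when negative. The arrays, 3228 of them, came from the Consortium for Functional Glycomics database and were retained only where the protein sequence was available. Z-scores were averaged across arrays of the same protein sequence at different concentrations or buffers and across linkers.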

[1] = target: Fuc(a1-2)Gal(b1-3)GalNAc(b1-4)[Neu5Ac(a2-3)]Gal(b1-4)Glc
Summary of the method: as §1

Fuc(a1-2)Gal(b1-4)Glc = target: Fuc(a1-2)Gal(b1-4)Glc
Summary of the method: as §1

[2] = target: Fuc(a1-2)Gal(b1-4)[Fuc(a1-3)]GlcNAc(b1-3)Gal(b1-4)[Fuc(a1-3)]GlcNAc(b1-3)Gal(b1-4)[Fuc(a1-3)]GlcNAc
Summary of the method: as §1

[3] = target: Fuc(a1-2)Gal6S(b1-3)GlcNAc6S
Summary of the method: as §1

[4] = target: Fuc(a1-2)[Gal(a1-3)]Gal(b1-3)GlcNAc
Summary of the method: as §1

[5] = target: Fuc(a1-2)[Gal(a1-3)]Gal(b1-3)GlcNAc(b1-2)Man(a1-3)[Fuc(a1-2)[Gal(a1-3)]Gal(b1-3)GlcNAc(b1-2)Man(a1-6)]Man(b1-4)GlcNAc(b1-4)[Fuc(a1-6)]GlcNAc
Summary of the method: as §1

[6] = target: Fuc(a1-2)[Gal(a1-3)]Gal(b1-4)GlcNAc(b1-2)Man(a1-3)[Fuc(a1-2)[Gal(a1-3)]Gal(b1-4)GlcNAc(b1-2)Man(a1-6)]Man(b1-4)GlcNAc(b1-4)GlcNAc
Summary of the method: as §1

[7] = target: Fuc(a1-2)[GalNAc(a1-3)]Gal(b1-3)GlcNAc(b1-2)Man(a1-3)[Fuc(a1-2)[GalNAc(a1-3)]Gal(b1-3)GlcNAc(b1-2)Man(a1-6)]Man(b1-4)GlcNAc(b1-4)[Fuc(a1-6)]GlcNAc
Summary of the method: as §1

[8] = target: Fuc(a1-2)[GalNAc(a1-3)]Gal(b1-3)GlcNAc(b1-6)GalNAc
Summary of the method: as §1

[9] = target: Gal(a1-3)[Gal(a1-4)]Gal(b1-4)GlcNAc
Summary of the method: as §1

[10] = target: Gal(a1-4)Gal(b1-3)GlcNAc(b1-2)Man(a1-3)[Gal(a1-4)Gal(b1-3)GlcNAc(b1-2)Man(a1-6)]Man(b1-4)GlcNAc(b1-4)GlcNAc
Summary of the method: as §1

Gal(b1-3)Gal(b1-4)GlcNAc = target: Gal(b1-3)Gal(b1-4)GlcNAc
Summary of the method: as §1

[11] = target: Gal(b1-3)GlcNAc(b1-2)Man(a1-3)[Gal(b1-3)GlcNAc(b1-2)Man(a1-6)]Man(b1-4)GlcNAc(b1-4)GlcNAc
Summary of the method: as §1

[12] = target: Gal(b1-3)GlcNAc(b1-3)Gal(b1-4)[Fuc(a1-3)]GlcNAc
Summary of the method: as §1

[13] = target: Gal(b1-3)GlcNAc(b1-6)[Gal(b1-3)]GalNAc
Summary of the method: as §1

[14] = target: Gal(b1-4)GlcNAc(b1-2)Man(a1-3)[Gal(b1-4)GlcNAc(b1-2)Man(a1-6)]Man(b1-4)GlcNAc(b1-4)[Fuc(a1-6)]GlcNAc
Summary of the method: as §1

[15] = target: Gal(b1-4)GlcNAc(b1-2)Man(a1-3)[Gal(b1-4)GlcNAc(b1-2)Man(a1-6)][Gal(b1-4)GlcNAc(b1-4)]Man(b1-4)GlcNAc(b1-4)[Fuc(a1-6)]GlcNAc
Summary of the method: as §1

[16] = target: Gal(b1-4)GlcNAc(b1-2)Man(a1-3)[Gal(b1-4)GlcNAc(b1-2)Man(a1-6)][GlcNAc(b1-4)]Man(b1-4)GlcNAc(b1-4)[Fuc(a1-6)]GlcNAc
Summary of the method: as §1

[17] = target: Gal(b1-4)GlcNAc(b1-3)Gal(b1-4)GlcNAc(b1-2)Man(a1-3)[Gal(b1-4)GlcNAc(b1-3)Gal(b1-4)GlcNAc(b1-2)Man(a1-6)]Man(b1-4)GlcNAc(b1-4)[Fuc(a1-6)]GlcNAc
Summary of the method: as §1

[18] = target: Gal(b1-4)GlcNAc(b1-3)Gal(b1-4)GlcNAc(b1-3)Gal(b1-4)GlcNAc(b1-2)Man(a1-3)[Gal(b1-4)GlcNAc(b1-3)Gal(b1-4)GlcNAc(b1-3)Gal(b1-4)GlcNAc(b1-2)Man(a1-6)]Man(b1-4)GlcNAc(b1-4)GlcNAc
Summary of the method: as §1

[19] = target: Gal(b1-4)GlcNAc(b1-3)Gal(b1-4)GlcNAc(b1-3)Gal(b1-4)GlcNAc(b1-2)[Gal(b1-4)GlcNAc(b1-3)Gal(b1-4)GlcNAc(b1-3)Gal(b1-4)GlcNAc(b1-6)]Man(a1-6)[Gal(b1-4)GlcNAc(b1-3)Gal(b1-4)GlcNAc(b1-3)Gal(b1-4)GlcNAc(b1-2)Man(a1-3)]Man(b1-4)GlcNAc(b1-4)[Fuc(a1-6)]GlcNAc
Summary of the method: as §1

[20] = target: Gal(b1-4)GlcNAc(b1-3)Gal(b1-4)GlcNAc(b1-3)Gal(b1-4)GlcNAc(b1-3)Gal(b1-4)GlcNAc(b1-2)Man(a1-3)[Gal(b1-4)GlcNAc(b1-3)Gal(b1-4)GlcNAc(b1-3)Gal(b1-4)GlcNAc(b1-3)Gal(b1-4)GlcNAc(b1-2)Man(a1-6)]Man(b1-4)GlcNAc(b1-4)GlcNAc
Summary of the method: as §1

[21] = target: Gal(b1-4)GlcNAc(b1-3)Gal(b1-4)GlcNAc(b1-3)Gal(b1-4)GlcNAc(b1-3)Gal(b1-4)GlcNAc(b1-3)Gal(b1-4)GlcNAc(b1-2)Man(a1-3)[Gal(b1-4)GlcNAc(b1-3)Gal(b1-4)GlcNAc(b1-3)Gal(b1-4)GlcNAc(b1-3)Gal(b1-4)GlcNAc(b1-3)Gal(b1-4)GlcNAc(b1-2)Man(a1-6)]Man(b1-4)GlcNAc(b1-4)GlcNAc
Summary of the method: as §1

[22] = target: Gal3S(b1-4)[Fuc(a1-3)]GlcNAc6S
Summary of the method: as §1

Gal3S6S(b1-4)GlcNAc = target: Gal3S6S(b1-4)GlcNAc
Summary of the method: as §1

[23] = target: Glc(a1-6)Glc(a1-6)Glc(a1-6)Glc
Summary of the method: as §1

B1: PX14343G-pdi-535-24-535 (Parabacteroides distasonis) (protein)
chain: LDTVPKDQLAPSTTWQTEADAKGFIVGCYKDLLDGNTLLYLDCGSDIGYNNFPWEGFRPWGDGSLSSSNPGQILYDYKSIRKANTFLENVDKVTFSSDAVKANYVAQAKAIRAYKYFLMNWWYGGVPIISSYSSADEAKVERNTEQEVRDYIAKDLDEALAGIAEAPEARGYIAKGAVLAIKMREALYYGDWQKAKDAAKAIIDLKQYELDPDYTNLFKVSGVDSKEIILADQNIETLDGLGTIGQMYNNVDQGWSSIVPTQNLVDMYEMSDGLTKEESKTYDAKHPFANRDPRMAMTILYPGRDWRGDVLNTLDEKLQDGTVNKNFPTYTDNASKSALTWAKYLDPMDQYGDVWSSGACPIVFRYAEVLLTYAEAANELSGPSDEIYGYLNQIRQRVGMGEVDKAKYGTKDKLRELIRRERTVELAGEGLRRADIVRWQEDGKMLAEKVMNGDLLRVTGTINYGESEPTKRAEITGTAVIETRQFSSRNRYLPIPQTSMDKNPNLKQNPGY
- glycan array binding signal (z-score) (Fuc(a1-2)Gal(b1-3)GalNAc): -1.05
- glycan array binding signal (z-score) [1]: -0.439
- glycan array binding signal (z-score) (Fuc(a1-2)Gal(b1-4)Glc): -0.597
- glycan array binding signal (z-score) [2]: -0.34
- glycan array binding signal (z-score) [3]: 0.336
- glycan array binding signal (z-score) [4]: 0.064
- glycan array binding signal (z-score) [5]: -0.242
- glycan array binding signal (z-score) [6]: 2.43
- glycan array binding signal (z-score) [7]: -1.2
- glycan array binding signal (z-score) [8]: -0.366
- glycan array binding signal (z-score) [9]: 2.67
- glycan array binding signal (z-score) [10]: -0.566
- glycan array binding signal (z-score) (Gal(b1-3)Gal(b1-4)GlcNAc): 0.673
- glycan array binding signal (z-score) [11]: 0.51
- glycan array binding signal (z-score) [12]: -0.53
- glycan array binding signal (z-score) [13]: 0.402
- glycan array binding signal (z-score) [14]: -0.363
- glycan array binding signal (z-score) [15]: -0.426
- glycan array binding signal (z-score) [16]: -0.515
- glycan array binding signal (z-score) [17]: 2.06
- glycan array binding signal (z-score) [18]: 1.65
- glycan array binding signal (z-score) [19]: 3.07
- glycan array binding signal (z-score) [20]: 0.004
- glycan array binding signal (z-score) [21]: 2.76
- glycan array binding signal (z-score) [22]: 2.01
- glycan array binding signal (z-score) (Gal3S6S(b1-4)GlcNAc): 0.193
- glycan array binding signal (z-score) [23]: 0.739
